ChEMBL document CHEMBL1157539, “Thousands of chemical starting points for antimalarial lead identification” (Nature, 2010)

Tests used:
Type in all cases: functional
[1] = test system: Plasmodium falciparum; assay: GSK_TCMDC: Inhibition of Plasmodium falciparum 3D7 in whole red blood cells, using parasite LDH activity as an index of growth. Test compounds present at 2uM
[2] = test system: Plasmodium falciparum; assay: GSK_TCMDC: Inhibition of Plasmodium falciparum Dd2 in whole red blood cells, using parasite LDH activity as an index of growth. Test compounds present at 2uM
[3] = test system: HepG2; assay: GSK_TCMDC: Percent inhibition of human HepG2 cell line. Test compounds present at 10uM.

## CCCNC(=O)c1ccc(N2CCC(c3ccccc3C)CC2)nc1.O=C(O)C(F)(F)F
[1]
  Inhibition: 86%
[2]
  Inhibition: 80%
[3]
  Inhibition: 6%

## O=C(/C=C/c1ccc(Cl)cc1)NCCCCCN1CCC(C(=O)Nc2ccc(Cl)cc2)CC1
[1]
  Inhibition: 99%
[2]
  Inhibition: 0%
[3]
  Inhibition: 27%

## Cn1cncc1C(=O)Nc1cccc(-c2ccc(-c3nc4cc(C(F)(F)F)ccc4[nH]3)cc2)c1
[1]
  Inhibition: 97%
[2]
  Inhibition: 98%
[3]
  Inhibition: 4%

## COc1cc(C(F)(F)F)c2cc(CNCCCNc3nc4ccccc4[nH]3)[nH]c2c1
[1]
  Inhibition: 100%
[2]
  Inhibition: 0%
[3]
  Inhibition: 60%

## COc1ccccc1CCNC(=O)c1cnc(N2CCN(c3ccncc3)CC2)c(Cl)c1.O=C(O)C(F)(F)F
[1]
  Inhibition: 98%
[2]
  Inhibition: 54%
[3]
  Inhibition: 30%

## CC1CC(NCCCNc2cc(=O)c3ccccc3[nH]2)c2cc(Cl)c(Cl)c(Cl)c21 (configuration not stated)
[1]
  Inhibition: 100%
[2]
  Inhibition: 69%
[3]
  Inhibition: 0%

## O=C1Nc2cccc3c2C1(CCCN1CCC(c2c[nH]c4cc(C(F)(F)F)ccc24)CC1)CCC3 (configuration not stated)
[1]
  Inhibition: 89%
[2]
  Inhibition: 37%
[3]
  Inhibition: 91%

## CCN(CC)C(=O)C1CCN(C(C(=O)N2CCN(CC(=O)N3CCCC3)CC2)c2cc3ccccc3o2)CC1 (configuration not stated)
[1]
  Inhibition: 98%
[2]
  Inhibition: 4%
[3]
  Inhibition: 0%

## COc1ccc(CN(C)C(=O)CCNS(=O)(=O)c2ccc3c(c2)OCCCO3)cc1F
[1]
  Inhibition: 96%
[2]
  Inhibition: 94%
[3]
  Inhibition: 9%

## COc1cc(Cc2cnc(N)nc2N)cc(OCCCCc2nnn[nH]2)c1OC
[1]
  Inhibition: 97%
[2]
  Inhibition: 0%
[3]
  Inhibition: 7%

## CN1CCC(N2CCN(Cc3ccc(-c4ccc(-c5nc6cc(F)ccc6[nH]5)s4)cc3)CC2)CC1.O=C(O)C(F)(F)F
[1]
  Inhibition: 100%
[2]
  Inhibition: 100%
[3]
  Inhibition: 62%

## C=C(C)CSc1nc2c(c(=O)n1CCc1ccccc1)C1(CCCC1)Cc1ccccc1-2
[1]
  Inhibition: 100%
[2]
  Inhibition: 80%
[3]
  Inhibition: 14%

## O=C(/C=C/c1ccc(Cl)c(Cl)c1)NCCCCCN1CCCN(C(=O)Nc2cccc(F)c2)CC1
[1]
  Inhibition: 97%
[2]
  Inhibition: 4%
[3]
  Inhibition: 20%

## CCNc1cc(C(=O)NC(Cc2ccccc2)C(O)CNC2CCSCC2)cc(N2CCCC2=O)c1 (configuration not stated)
[1]
  Inhibition: 99%
[2]
  Inhibition: 98%
[3]
  Inhibition: 0%

## Cc1ccc2c(=NN=Cc3cccc(F)c3)cc(C)[nH]c2c1
[1]
  Inhibition: 96%
[2]
  Inhibition: 66%
[3]
  Inhibition: 34%

## CC(=O)NCCNc1nccc(N2CCc3ncnc(Nc4ccc(OCc5cccc(F)c5)c(Cl)c4)c3C2)n1
[1]
  Inhibition: 100%
[2]
  Inhibition: 100%
[3]
  Inhibition: 10%

## Cc1ccc(NC(C)C(=O)Nc2ccc(C#N)cc2)cc1S(=O)(=O)N1CCCCC1 (configuration not stated)
[1]
  Inhibition: 92%
[2]
  Inhibition: 92%
[3]
  Inhibition: 11%

## O=C(O)C(F)(F)F.c1ccc(CNCc2ccc(-c3ccc(-c4nc5ccccc5[nH]4)cc3)cc2)cc1
[1]
  Inhibition: 100%
[2]
  Inhibition: 93%
[3]
  Inhibition: 32%

## CSc1nc2nc(C)c(Cc3cccc(F)c3)c(C)n2n1
[1]
  Inhibition: 87%
[2]
  Inhibition: 45%
[3]
  Inhibition: 3%

## Cc1ccc(C(=O)N2CCc3cc4nccc(N5CCN6CCC[C@H]6C5)c4cc32)cc1
[1]
  Inhibition: 95%
[2]
  Inhibition: 13%
[3]
  Inhibition: 5%

## CN(c1ccc2c(c1)nc(NCc1ccccc1)n2C)c1ccnc(Nc2ccc(CS(C)(=O)=O)cc2)n1.Cl
[1]
  Inhibition: 94%
[2]
  Inhibition: 69%
[3]
  Inhibition: 61%

## COC1(C)Oc2ccc3cccc([N+](=O)[O-])c3c2C1=O (configuration not stated)
[1]
  Inhibition: 98%
[2]
  Inhibition: 0%
[3]
  Inhibition: 3%

## CC(C)(C)c1ccc(-c2cc3c(ccc4nc(N)nc(N)c43)[nH]2)cc1
[1]
  Inhibition: 100%
[2]
  Inhibition: 100%
[3]
  Inhibition: 100%

## CC1CCc2c(C(=O)Nc3c(F)cc(F)cc3Br)csc2C1 (configuration not stated)
[1]
  Inhibition: 96%
[2]
  Inhibition: 59%
[3]
  Inhibition: 0%

## CC(C)NCC(O)Cn1c2ccc(Br)cc2c2cc(Br)ccc21 (configuration not stated)
[1]
  Inhibition: 99%
[2]
  Inhibition: 100%
[3]
  Inhibition: 100%

## O=S(=O)(Nc1ccc(CCN2CCC(N3CCCCC3)CC2)cc1)c1ccc(Cl)cc1
[1]
  Inhibition: 100%
[2]
  Inhibition: 18%
[3]
  Inhibition: 23%

## CN(C)C(=O)c1ccc(CN(Cc2ccc(OC(C)(C)C)cc2)Cc2ccc3c(c2)OCCO3)cc1
[1]
  Inhibition: 95%
[2]
  Inhibition: 96%
[3]
  Inhibition: 0%

## COc1ccccc1N1CCN(CCCCNC(=O)c2ccc(NC(=O)c3cc(Cl)cc(Cl)c3)cc2)CC1
[1]
  Inhibition: 100%
[2]
  Inhibition: 75%
[3]
  Inhibition: 9%

## CC1CN(Cc2ccc(C#N)cc2)CCN1c1ccc(NC(=O)c2cccs2)cc1.O=C(O)C(F)(F)F (configuration not stated)
[1]
  Inhibition: 93%
[2]
  Inhibition: 89%
[3]
  Inhibition: 8%
